The full ranking holds about 33,000 sequences; the median of “e-score” is about -0.053, and the highest 2% start at about 0.38. Shown is part of a subset that was picked to be rich in the highest values.
target: T1, SIX1 homeodomain (reference allele) (human, UniProt Q15475 108-198); assay: universal protein binding microarray; Universal all-10-mer PBM (8x60K, AMADID 030236), 300 nM GST-tagged protein, Alexa Fluor 488 anti-GST; buffer, salt, pH and temperature not stated (as in Berger); high values mean tight binding; conditions: protein: ivt; tags: N-terminal GST; dsDNA, one strand shown
T1 sequence: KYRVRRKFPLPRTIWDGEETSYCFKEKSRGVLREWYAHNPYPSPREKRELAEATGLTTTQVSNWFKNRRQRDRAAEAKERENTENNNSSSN
In short: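 Homeodomains fused to GST were made by in vitro transcription/translation and measured by anti-GST western blot with a recombinant GST standard curve. At 300 nM final concentration, they were applied in duplicate to universal 'all 10-mer' protein binding microarrays (8×60K format).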

| Sequence | binding signal [E-score] |
| --- | --- |
| CTGAGCCC | 0.161 ± 0.049 |
| GAGATCAA | 0.31 ± 0.0391 |
| CGATACAC | 0.418 ± 0.0108 |
| ATGATAGC | 0.379 ± 0.0583 |
| AGACGGTA | 0.196 ± 0.0243 |
| GATACTGA | 0.42285 ± 0.000276 |
| TAATGATA | 0.36 ± 0.0576 |
| ATCCGGTC | 0.318 ± 0.00861 |
| GCATATCC | 0.391 ± 0.00731 |
| GTATATAA | 0.245 ± 0.0101 |
| ACAGTGGT | 0.155 ± 0.0272 |
| CAGATAAC | 0.191 ± 0.0157 |
| CTGAGATC | 0.253 ± 0.0174 |
| GGTATCGA | 0.463 ± 0.00936 |
| CCCTTCGG | 0.2259 ± 0.00107 |
| GACATATA | 0.226 ± 0.0783 |
| ATGAGACG | 0.251 ± 0.0275 |
| GATTATAA | 0.165 ± 0.0198 |
| GCTATCAC | 0.357 ± 0.0605 |
| AGCGATAG | 0.209 ± 0.0329 |
| GATCGCGC | 0.197 ± 0.0401 |
| CAGGTATA | 0.276 ± 0.0442 |
| GGTGTAAC | 0.309 ± 0.00742 |
| ATCATACC | 0.351 ± 0.0212 |
| TATTATGA | 0.207 ± 0.134 |

| Sequence | binding signal [E-score] |
| --- | --- |
| GGTATAAA | 0.286 ± 0.0691 |
| ATCAAATA | 0.239 ± 0.0859 |
| AGTTGATA | 0.406 ± 0.0373 |
| AAACCCGA | 0.165 ± 0.0599 |
| ATCAAGAT | 0.209 ± 0.0291 |
| CTAATATC | 0.339 ± 0.0352 |
| AAGTATAT | 0.184 ± 0.103 |
| CCGTCTAC | 0.171 ± 0.0578 |
| GGACACCC | 0.372 ± 0.033 |
| ACACCCTG | 0.321 ± 0.0135 |
| ATCAGCCA | 0.237 ± 0.00617 |
| GATCACCA | 0.334 ± 0.0295 |
| GAGATACA | 0.332 ± 0.0042 |
| TCATATGA | 0.303 ± 0.0253 |
| AAAATCCG | 0.175 ± 0.0497 |
| CGGAGATA | 0.314 ± 0.0255 |
| ATGCATCA | 0.198 ± 0.0685 |
| GGTATGGA | 0.252 ± 0.0421 |
| ATACCCGA | 0.407 ± 0.00771 |
| AATACTAT | 0.278 ± 0.0809 |
| GTGTCCAA | 0.221 ± 0.057 |
| CGATCTGA | 0.30169 ± 0.000148 |
| ACTAGCCG | 0.183 ± 0.0569 |
| CGATCACA | 0.273 ± 0.0408 |
| TACTATCA | 0.325 ± 0.0557 |

| Sequence | binding signal [E-score] |
| --- | --- |
| ATACGGAT | 0.4254 ± 0.00356 |
| CAAGGGGA | 0.165 ± 0.0484 |
| GATAATAC | 0.406 ± 0.0398 |
| AATACCAT | 0.296 ± 0.0291 |
| CGGATGTA | 0.151 ± 0.0426 |
| CAGTGTCA | 0.249 ± 0.0216 |
| CAATCCCA | 0.177 ± 0.00991 |
| GGGGATAC | 0.44 ± 0.0287 |
| CTGATCGC | 0.191 ± 0.0397 |
| ATAGATAC | 0.393 ± 0.0221 |
| CCTCCGGA | 0.203 ± 0.0104 |
| ACATATAT | 0.252 ± 0.0998 |
| ATGTAATA | 0.208 ± 0.032 |
| ATCTACAG | 0.152 ± 0.023 |
| CGTATCAA | 0.466 ± 0.026 |
| CAGTATAC | 0.295 ± 0.0256 |
| GCCTGATA | 0.321 ± 0.0449 |
| ACTGATCA | 0.181 ± 0.00344 |
| GAATCCGA | 0.188 ± 0.0166 |
| CGTGATAC | 0.4798 ± 0.000721 |
| CGAGACGA | 0.156 ± 0.029 |
| CCCGATCG | 0.323 ± 0.0723 |
| AGGATCCT | 0.385 ± 0.0102 |
| ACTGATCT | 0.34 ± 0.0165 |
| GGCGATAC | 0.4435 ± 0.00237 |

| Sequence | binding signal [E-score] |
| --- | --- |
| CTCGTATC | 0.367 ± 0.0253 |
| GGCGATCA | 0.338 ± 0.00739 |
| ATACGAGG | 0.232 ± 0.0433 |
| TCTCACCA | 0.259 ± 0.00728 |
| CAATATCC | 0.37 ± 0.00402 |
| TATCGAAA | 0.345 ± 0.0543 |
| TAAAGATA | 0.167 ± 0.162 |
| ACTCCATC | 0.162 ± 0.00629 |
| CCCATCCG | 0.191 ± 0.101 |
| CCCCGTAG | 0.176 ± 0.139 |
| ATACGGGC | 0.278 ± 0.0276 |
| ATATAGTC | 0.209 ± 0.0236 |
| CATATGAC | 0.166 ± 0.0391 |
| CTGTGATC | 0.328 ± 0.00414 |
| ATCAGCTG | 0.154 ± 0.0485 |
| ATCATCCG | 0.348 ± 0.0124 |
| ATACGATG | 0.277 ± 0.0162 |
| TCTACCCA | 0.221 ± 0.0189 |
| ATATCGTG | 0.376 ± 0.0365 |
| AATGATAT | 0.44 ± 0.0479 |
| GAGATATA | 0.359 ± 0.0685 |
| ATATTTGA | 0.173 ± 0.0606 |
| CTGATCAC | 0.204 ± 0.0353 |
| CCGGAATA | 0.162 ± 0.00262 |
| CGGTATTA | 0.368 ± 0.031 |

| Sequence | binding signal [E-score] |
| --- | --- |
| TGGGATAA | 0.176 ± 0.0405 |
| ATGATATC | 0.476 ± 0.0196 |
| GATATTCC | 0.376 ± 0.0303 |
| CACTGATA | 0.404 ± 0.0311 |
| ATCCCCAA | 0.294 ± 0.0584 |
| ATATGGTA | 0.256 ± 0.011 |
| TAGTGTCA | 0.245 ± 0.0279 |
| AATACCGC | 0.386 ± 0.0176 |
| AAGGATAC | 0.405 ± 0.0292 |
| TATACCCA | 0.401 ± 0.0193 |
| CAAGTATC | 0.378 ± 0.0659 |
| AATATCGG | 0.312 ± 0.0183 |
| ATCAACAA | 0.222 ± 0.0259 |
| ACACCTGT | 0.277 ± 0.00124 |
| CGGATTAC | 0.299 ± 0.00435 |
| TATACGCA | 0.304 ± 0.0184 |
| ATACATTA | 0.223 ± 0.0139 |
| CTTAACAC | 0.151 ± 0.0479 |
| CGAGGATC | 0.333 ± 0.023 |
| ATATGATG | 0.202 ± 0.0156 |
| GGGAAACC | 0.162 ± 0.106 |
| CGATCCAC | 0.375 ± 0.0695 |
| GATATATA | 0.377 ± 0.0449 |
| AGAGATAG | 0.153 ± 0.0279 |
| TACTACTA | 0.195 ± 0.0204 |

| Sequence | binding signal [E-score] |
| --- | --- |
| AATCCCCC | 0.261 ± 0.00738 |
| ATAGGGGA | 0.287 ± 0.00909 |
| GACACTGA | 0.161 ± 0.0506 |
| CATATGAG | 0.19 ± 0.0156 |
| GATGATCC | 0.45356 ± 0.000438 |
| CAATGATA | 0.418 ± 0.0312 |
| CCAGATTA | 0.252 ± 0.0366 |
| CATATCAG | 0.436 ± 0.0183 |
| AATATCCT | 0.282 ± 0.0516 |
| GATCATCC | 0.41 ± 0.0124 |
| GATCACGA | 0.273 ± 0.0518 |
| ATACCGCA | 0.4061 ± 0.00272 |
| ATAGGATC | 0.367 ± 0.0232 |
| ATCCAACC | 0.173 ± 0.00282 |
| GGCTAATA | 0.201 ± 0.0383 |
| TATCCTAA | 0.238 ± 0.0642 |
| AATCCGCT | 0.191 ± 0.0498 |
| ACGTATAA | 0.268 ± 0.0722 |
| CCCCTATA | 0.198 ± 0.0352 |
| CGGATTAA | 0.351 ± 0.0739 |
| ATCGGTGA | 0.232 ± 0.0224 |
| CAGGGATA | 0.328 ± 0.0119 |
| GGAACACC | 0.187 ± 0.018 |
| CTATACGC | 0.215 ± 0.0251 |
| CCGGATAG | 0.361 ± 0.0142 |

| Sequence | binding signal [E-score] |
| --- | --- |
| ACAGATCC | 0.288 ± 0.0336 |
| ACTATCTA | 0.154 ± 0.0178 |
| AATACCCG | 0.293 ± 0.0206 |
| TATCAACA | 0.399 ± 0.0298 |
| ACACCTCG | 0.3009 ± 0.00176 |
| CAGGATAC | 0.365 ± 0.0177 |
| AGATAGTG | 0.152 ± 0.0589 |
| AATACCAA | 0.278 ± 0.0235 |
| CGACACTC | 0.177 ± 0.0347 |
| ATACCGAA | 0.329 ± 0.0172 |
| CGGGATAA | 0.17 ± 0.0308 |
| CCAACACC | 0.291 ± 0.0364 |
| AAGTATAA | 0.184 ± 0.123 |
| ACATTATC | 0.165 ± 0.0505 |
| CAGTAGTA | 0.154 ± 0.00593 |
| ATCGCTGA | 0.226 ± 0.0497 |
| AAGTATCA | 0.461 ± 0.0304 |
| GGGTATTA | 0.393 ± 0.0546 |
| CATATACG | 0.24 ± 0.0369 |
| ATCCCTTC | 0.303 ± 0.0125 |
| GTGTCATA | 0.369 ± 0.0321 |
| AGAGATAC | 0.38 ± 0.00418 |

Reference: article PMC10668032, “Altered binding affinity of SIX1-Q177R correlates with enhanced WNT5A and WNT pathway effector expression in Wilms tumor”
